Records with an inconclusive call do not appear. A call without a number means that no potency is given here. The source made the active and inactive calls. Calls follow the shape of the dose curve; as a rule, active = well fitted cell-killing curve with a large enough effect in the repeat runs; inconclusive = weak or mixed curves, or effect the other way; inactive = flat fitted curve, though single readings scatter.
Experiment: Caspase-3/7 induction in HepG2 cells by small molecules, qHTS cell viability counter screen (AID 1346981); also: nearly all actives have a fitted effect of over 30% in size
Conditions: CellTiter-Fluor fluorescence, 17 h; series mostly up to 92.4 µM
Excerpt: U.S. Tox21 Program National Center for Advancing Translational Sciences [NCATS] NIH Chemical Genomics Center [NCGC] U.S. Environmental Protection Agency [EPA] National Institutes of Environmental Health Sciences [NIEHS] National Toxicology Program [NTP] U.S. Food and Drug Administration [FDA] Tox21 Assay Overview: Apoptosis is a process of programmed cell death and plays a central role in the development of multicellular organisms. It is a highly regulated process and induces cell death by activating caspases, which are the members of cysteine aspartic acid-specific protease (caspase) family. Caspases involved in apoptosis are classified by their mechanism of action as initiator caspases (caspase-2, -8, -9 and -10) and executioner caspases (caspase-3, -6, and -7). Inhibition of apoptosis results in number of cancers, autoimmune diseases, inflammatory diseases and viral infection. To identify small molecule compounds that induce apoptosis, a homogeneous, luminescent Caspase-Glo 3/7 assay was used. Wild type HepG2 cells were used to screen Tox21 libraries for identifying caspase-3/7 activity inducers. Also cytotoxicity of the compounds was tested in parallel by measuring the cell viability using CellTiter-Fluor assay system in the same wells.
Tox21 Assay Protocol Summary: HepG2 cells were dispensed at 2,000 per well in 5uL of culture medium into white solid bottom 1536-well plates (Corning Life Sciences, Corning, NY) using a Multidrop Combi (Thermo Scientific, Waltham, MA) dispenser. The assay plates were incubated at 37 C and 5% CO2 for 5hr, and then 23nL of compounds dissolved in DMSO and positive control were transferred using a Pintool station ([…], San Diego, CA). The assay plates were incubated at 37C and 5% CO2 for 17hr. For cytotoxicity read, after 16hr incubation at 37C, 1uL CellTiter-Fluor reagent (Promega Corporation, Madison, WI) was added to each well of the assay plates using Flying Reagent Dispenser (FRD, Aurora Discovery, San Diego, CA). After 1hr incubation at 37C and 5% CO2, the fluorescence signal was quantified using a ViewLux plate reader (PerkinElmer, Shelton, CT).

SMILES	Potency	activity change, negative = cytotoxicity
Cc1nc(-c2ccccn2)ncc1C(=O)Nn1cc(C)c2cc(F)ccc21	inactive	–
O=Cc1ccc(F)c(Br)c1	inactive	–
Cc1c(-c2ccccc2)oc2c(C(=O)OCCN3CCCCC3)cccc2c1=O	inactive	–
O=C1CCCCCCCCCCC(=O)OCCO1	inactive	–
CCOC(=O)NCCC[Si](OCC)(OCC)OCC	inactive	–
CC1(C)S[C@@H]2[C@H](NC(=O)C(C(=O)O)c3ccccc3)C(=O)N2[C@H]1C(=O)O (stereo not given in full)	inactive	–
O=CCCc1ccccc1	inactive	–
CC(C)(C)c1ccc(OC(=O)c2ccccc2O)cc1	inactive	–
COc1nc(C)nc(NC(=O)NS(=O)(=O)c2ccccc2OCCCl)n1	inactive	–
CC(=O)Oc1cc(C(C)C)c(OCCN(C)C)cc1C	inactive	–
NC(=O)Cc1cccc(C(=O)c2ccccc2)c1N	inactive	–
CCCC(CCC)(C(=O)OCC)C(=O)OCC	inactive	–
CC1CN(c2ccccc2)NC1=O (stereo not given)	inactive	–
CC(=O)Nc1ccc(C)c(Cl)c1	inactive	–
CN(C)CC[C@@H](c1ccc(Cl)cc1)c1ccccn1	inactive	–
FC(F)(F)C(F)(F)C(F)(F)C(F)(F)C(F)(F)C(F)(F)C(F)(F)C(F)(F)Br	inactive	–
C=CC(C)(O)CC/C=C(\C)CCC=C(C)C (stereo not given)	inactive	–
O=C(O)c1cccc(Cl)c1Cl	inactive	–
CC/C=C\CCOC(=O)C(C)C	inactive	–
OCc1ccccc1O	inactive	–

SMILES	Potency	activity change, negative = cytotoxicity
CCOC(=O)CS	inactive	–
CC(=O)N[C@@H](CC(C)C)C(=O)O	inactive	–
OCCN1CCN(CCO)CC1	inactive	–
CCOc1ccc2nc(N)sc2c1	inactive	–
CCCc1c2oc(C(=O)O)cc(=O)c2cc2c(=O)cc(C(=O)O)n(CC)c12	inactive	–
CC1=C2[C@H](/C=C(\C)C(=O)O)CC[C@@H](C)[C@H]2CC1	inactive	–
CCCCC(=O)O[C@]1(C(=O)CO)[C@H](C)C[C@H]2[C@@H]3CCC4=CC(=O)C=C[C@]4(C)[C@@]3(F)[C@@H](O)C[C@@]21C	inactive	–
CC/C=C\CCOC(=O)CCCCC	inactive	–
COC(=O)c1ccc2cc(C(=O)OC)ccc2c1	–	-0.603% [at 19 µM] (inactive)
Cc1c[nH]c(=S)[nH]c1=O	inactive	–
CCN(CC)CCOc1ccc(Cc2ccccc2)cc1	inactive	–
CCCS(=O)c1ccc2nc(NC(=O)OC)[nH]c2c1 (stereo not given)	inactive	–
CO[C@@]1(NC(=O)CSCC#N)C(=O)N2C(C(=O)O)=C(CSc3nnnn3C)CS[C@@H]21	inactive	–
NC(Cc1ccc(F)cc1)C(=O)O (stereo not given)	–	-1.98% [at 8.39 µM] (inactive)
Cc1cc(S(=O)(=O)O)c(N)cc1Cl	inactive	–
CN1CCN(c2c(F)cc3c(=O)c(C(=O)O)cn4c3c2SCC4)CC1	inactive	–
CCCC1CCC(=O)O1 (stereo not given)	inactive	–
CC(C)(C)c1cccc(O)c1	inactive	–
CCC(=O)O[C@]1(C(=O)SCF)[C@H](C)C[C@H]2[C@@H]3C[C@H](F)C4=CC(=O)C=C[C@]4(C)[C@@]3(F)[C@@H](O)C[C@@]21C	inactive	–
CCCCCCCOC(=O)CCC	inactive	–

From PubChem BioAssay (Tox21)
